These results are taken from PubChem BioAssay AID588436 (Broad Institute, 2011).

About 550 (0.16%) of roughly 350,000 compounds were called active. Shown is part of a subset that was picked to be rich in actives. A number with no mark means an inactive call. Rule as the data show it: active = activation mostly above about 9.7% (no sharp cut-off); inconclusive = no clear call, values can overlap the other calls; inactive = mostly below about 3.7%.

The assay can be described thus: inducers of Vibrio cholerae quorum light production without autoinducers, primary screen, BH1578 luxS cqsA deficient, single point (AID 588436). The following applies: V. cholerae BH1578 lux reporter, luminescence, 6 h, at 18.7 µM; hits give high values.
Turning to `COc1ccc2ccccc2c1CNc1nnnn1C`, the activation result was “inactive”. `CCCc1nc2ccccc2c(C(=O)OCc2nnc(-c3cc(OC)c(OC)c(OC)c3)o2)c1CC`: the activation is -0.28%. As to `CCN(CC)c1nc(-c2ccccc2)cc(C(F)(F)F)c1C#N`, the activation was 17.9% (active). In the case of `Cc1cc(C)nc(SCc2cn3c(C)cc(C)nc3n2)n1`, the activation is -0.12%.

On to `O=C(CN1CCCCC1)Nc1ccc(Br)cc1C(=O)c1ccccc1Cl`, for which the activation was -0.319%. Turning to `CS(=O)(=O)c1sc(C(=O)NC(=S)Nc2ccc(OC(F)(F)F)cc2)c2c1C=CCC2`, the activation was 0.546%.

`Cc1ncoc1C(=O)NCCC(c1ccccc1)c1ccccc1`: the activation result was “inactive”. For the compound `COc1ccc(-c2cc(C)nc3nc(N)nn23)cc1`, the activation was -1.41%.

Turning to `CC(C)CNC(=O)COC(=O)/C=C/c1ccco1`, the activation is 180% (active).

For `O=S(=O)(c1cccc(C(F)(F)F)c1)N1CCN(c2cnccn2)CC1`, the activation entry was “inactive”. Take `CC(=O)Nc1cccc(-c2cc3nc(NCc4cccnc4)n(C)c(=O)c3s2)c1`: the activation result was “inactive”. The result for `NC(c1csc(NC(=O)Nc2cccc(C(F)(F)F)c2)n1)C1CCCCC1` (stereo not given) reads “inactive”. The result for `COC(CNC(=O)Cn1ncc2ccsc2c1=O)OC` reads “inactive”. For `CCCCNC(=O)C1CCCN(S(=O)(=O)c2ccc(S(=O)(=O)NCC(C)C)cc2)C1` (stereo not given), the activation was -0.448%. As to `C=CCC(C(=O)c1ccccc1)[N+](C)(C)CC=C` (stereo not given), the activation entry is “inactive”. The result for `Cc1cc(NC(=O)CN2CCC(O)(c3cccc(F)c3)CC2)no1` reads -11.8%; that for `COc1cc(C(=O)NCC(=O)NCCSc2ccc(Br)cc2)cc(OC)c1OC`, “inactive”. In the case of `Cc1cc(=O)oc2cc(OC(C)C(=O)Nc3ccc(N4CCOCC4)cc3)ccc12` (stereo not given), the activation entry is “inactive”.

As to `CC(CN1CCCCC1)c1ccccc1` (stereo not given), the activation result is “inactive”. The result for `CN(C)c1ccc(CNC2C3CC4CC(C3)CC2C4)cc1` (stereo not given) reads -0.358%; that for `CCC(=O)c1c[nH]c(C(=O)NCC2CCCO2)c1` (stereo not given), -0.144%. In the case of `CCOC(=O)c1c(-c2cccc(N)c2)cn2ccccc12`, the activation is -1.18%. The result for `CC(=O)N1C(=O)C2(Nc3ccccc3N2)c2ccccc21` reads “inactive”; that for `CCCCC(=O)Nc1ccccc1N1CCN(c2ccc(F)cc2)CC1`, “inactive”; that for `O=C(Cc1ccc([N+](=O)[O-])cc1)Nc1ccc(C(=O)N2CCOCC2)cc1`, “inactive”.

As for `Cc1cc(-n2cnc(-c3cn(C)nc3C)n2)no1`, the activation result was “inactive”. Regarding `Cc1nn(C)c(C)c1S(=O)(=O)N1CCC(CO)(Cc2ccc(Cl)cc2)CC1`, the activation is -0.416%. The result for `Cc1onc(-c2ccccc2)c1C(=O)N1CCOCC1` reads 16.7% (active); that for `COc1ccc(-c2coc3c(C(=O)NC(C)C)cccc23)c(C)c1`, -0.54%. As for `COc1ccc(CNc2nnnn2C)cc1`, the activation is 25.8% (active). For `CC1Cc2ccccc2N1S(=O)(=O)c1ccc(Cl)nc1` (stereo not given), the activation result was “inactive”. The result for `Cc1cccc(CN2CCC(n3nccc3NC(=O)c3ccccc3C)CC2)n1` reads -0.82%; that for `CCN(CC(=O)Nc1cc(Cl)ccc1C)C(=O)CSCc1ccccc1`, 1.13%; that for `N#Cc1c(C(F)(F)F)cc(-c2ccccc2)nc1SCC(=O)N1CCOCC1`, -0.279%.

`Cc1cccc(N2CCN(C(C)C(=O)N3CCc4ccccc43)CC2)c1C` (stereo not given): the activation was -0.336%. The result for `CC1(C)C=C2[C@H]3CC[C@@H]4[C@@]5(C)CCC(=O)C(C)(C)[C@@H]5CC[C@@]4(C)[C@]3(C)CC[C@@]2(C(=O)O)CC1` reads “inactive”; that for `CCN(CC(=O)NCC(=O)Nc1cccc(C)c1C)Cc1ccccc1`, “inactive”. For the compound `N#Cc1c(C(F)(F)F)cc(-c2cccs2)nc1N1CCCCC1`, the activation is -0.871%. Consider `CCC(=O)NC(NCC1CCCO1)C(Cl)(Cl)Cl` (stereo not given), for which the activation was 16.7% (active). The result for `COc1ccc(OCCCC(=O)Nc2cccc(S(=O)(=O)N3CCCCCC3)c2)cc1` reads -0.87%; that for `COCCNc1ncnc2c1ncn2[C@H]1CN(CCN2CCOCC2)C[C@@H](CO)O1`, -0.715%; that for `CC(C)CC(=O)N1CCN(Cc2ccccc2Br)CC1`, 144% (active). The result for `O=C(C1CC(=O)N(c2ccc(F)cc2)C1)N1CCN(c2ccccc2)CC1` (stereo not given) reads -0.28%; that for `CCCCCCn1c(=O)n2n(c1=O)C[C@]1(OC(=O)NCc3ccc(OC)c(OC)c3)CN(S(=O)(=O)c3ccc(C)cc3)C[C@]1(O)C2`, -2.08%. For the compound `COCCNC(=O)c1ccc2c(c1)ncn2-c1ccc(C)c(Cl)c1`, the activation entry was “inactive”. As to `CCCC(=O)Nc1ccc2c(c1)nc1n2CCSC1`, the activation was -5%.

On to `CC(C)Cc1ccc(S(=O)(=O)N2CCN(C(=O)c3ccco3)CC2)cc1`, for which the activation is -6.25%.

Consider `CCOc1ccccc1NC(=O)CCc1nnc2ccc(NCc3ccco3)nn12`, for which the activation is -0.0905%. Turning to `Cc1oc2cc3oc(=O)ccc3cc2c1C`, the activation was -0.488%. The result for `Cc1ccc(S(=O)(=O)NNC(=O)/C=C/c2cccc(F)c2)cc1` reads “inactive”; that for `CCOC(=O)C1(CCOc2ccccc2)CCN(Cc2ccc(C#CCCO)cc2)CC1`, “inactive”; that for `Fc1c(F)c(C(F)(F)F)c(F)c(F)c1N1CCN(c2ccc3nnc(C(F)(F)F)n3n2)CC1`, 0.463%. `CCC(=O)Nc1ccc(S(=O)(=O)NCC2CCCO2)cc1` (stereo not given): the activation was -0.618%. For the compound `Cc1cc(C)c(S(=O)(=O)n2cc(C(C)C(N)C(=O)O)c3ccccc32)c(C)c1` (stereo not given), the activation result is “inactive”.

As to `COc1ccc(S(=O)(=O)N2CCSCC2)cc1`, the activation result was “inactive”. Take `CC(C)CNC(=O)COC(=O)/C=C/c1ccccc1[N+](=O)[O-]`: the activation was 13.6%. The result for `Cn1ccc(=Nc2ccc(NC(=O)c3ccc(N=c4ccn(C)c5ccc([N+](=O)[O-])cc45)cc3)cc2)cc1` reads 52.2% (active); that for `COc1ccccc1CN1CCN(C(=O)Cc2ccccc2)CC1`, “inactive”. Turning to `Cc1cccc(C)c1NC(=O)COC(=O)c1ccccc1O`, the activation was -0.155%. The result for `COc1cccc(CN(C)C(=O)CC23CC4CC(CC(C4)C2)C3)c1OC` reads “inactive”; that for `COc1ccc(N2CCN(C(=O)c3cn(C)c4ccc(S(=O)(=O)N5CCOCC5)cc4c3=O)CC2)cc1`, 1.02%.

For `O=C(CN1CCCCCC1)Nc1ccc(Br)cc1[N+](=O)[O-]`, the activation is 45.8% (active). The result for `CCN1CN(Cc2ccccc2)CNC1=S` reads “inactive”. The result for `COC(=O)c1ccc(N(CC(=O)NC2CCCC2)C(=O)CNC(=O)c2ccco2)cc1` reads -0.813%; that for `CCCC(=O)n1nc(NCc2ccc(OC)cc2)nc1NCc1ccc(OC)cc1`, “inactive”.

Consider `COc1ccc2[nH]c(=O)c(CNc3ccc(C)c(C)c3)cc2c1`, for which the activation is 16.7% (active). Take `COc1ccc(S(=O)(=O)N(C)C[C@H]2Oc3c(NC(=O)Nc4ccc5c(c4)OCO5)cccc3C(=O)N([C@H](C)CO)C[C@@H]2C)cc1`: the activation was 1.22%. The result for `O=C(c1ccc(F)cc1)N1CCC(C(=O)N2CCN(S(=O)(=O)c3ccccc3Br)CC2)CC1` reads “inactive”; that for `O=C(Nc1ccc2ccccc2c1)Nc1ccc2snnc2c1`, “inactive”; that for `O=C(Cc1ccc2c(c1)CCCC2)Nc1ccccc1Cl`, 159% (active). The result for `CS(=O)(=O)N1CCC(C(=O)N2CCN(c3ccccc3)CC2)CC1` reads “inactive”. The result for `CCn1c2c(c3ccc(OC)cc31)CCCC2=O` reads “inactive”; that for `COc1ccc(NC(=O)CN(C)C(=O)CC2CCCCC2)cc1`, -0.68%; that for `COc1cccc(NS(=O)(=O)c2ccc3[nH]cc(C(=O)NCCCOC(C)C)c(=O)c3c2)c1`, “inactive”.

For `CCN(CC)S(=O)(=O)c1ccc2c3c(cccc13)C(=O)S2`, the activation result was “inactive”. The result for `COc1ccc2[nH]c(=O)c(CN(Cc3cccnc3)S(=O)(=O)c3ccccc3F)cc2c1` reads 0.282%; that for `COc1ccccc1C(=O)NC(CCSC)C(=O)NNC(=O)c1csc(N2CCOCC2)n1` (stereo not given), “inactive”.

Consider `O=[N+]([O-])c1ccc2nc(-c3ccccn3)[nH]c2c1`, for which the activation entry was “inactive”. The result for `COc1ccc(Cl)cc1NC(=O)COc1ccc2c(c1)OCO2` reads -2.78%; that for `O=C(CCN1C(=O)c2ccccc2C1=O)C1=NN[C@@H]2C(=O)N(c3ccc(F)cc3)C(=O)[C@H]12`, 1.21%. The result for `COc1ccccc1C(=O)NCCn1cc(SCC(=O)NCc2ccco2)c2ccccc21` reads -0.41%; that for `COC(=O)c1c(C(=O)OC)c2n(c1C)CCS2`, -0.577%.

Regarding `CN(CC1CCCO1)S(=O)(=O)c1ccc(C(=O)Nc2ccc([N+](=O)[O-])cc2)cc1` (stereo not given), the activation entry was “inactive”. The result for `COc1ccccc1NC(=O)c1cc(N2C(=O)C3C4CCC(C4)C3C2=O)ccc1Cl` (stereo not given) reads “inactive”. The result for `NC(=O)C1CC=CCC1C(=O)OCC(Cl)=C(Cl)Cl` (stereo not given) reads -0.395%; that for `COc1ccc2[nH]c(=O)c(CN(CC3CCCO3)C(=O)Nc3ccccc3)cc2c1` (stereo not given), -0.239%. Turning to `CC(=O)c1ccc(Cc2ncc(C(F)(F)F)cc2Cl)s1`, the activation result is “inactive”. For the compound `COc1ccc(Cl)cc1NC(=O)C1CC(=O)N(c2ccc(F)cc2)C1` (stereo not given), the activation was -0.72%. For `CCCn1nnnc1NCc1ccc(OC)cc1`, the activation was 495% (active).

`CCN(CC(=O)NCc1ccc(Cl)cc1)C(=O)c1c(C)noc1C`: the activation entry is “inactive”. The result for `O=C(COc1coc(CN2CCN(c3ccccc3F)CC2)cc1=O)N1CCc2ccccc21` reads -0.376%; that for `CSc1ccc(S(=O)(=O)NCc2ccc(Cl)cc2)cc1`, -1.22%. The result for `COc1ccc(C(C#N)N2N=C(C)CC2(C)C)cc1` (stereo not given) reads “inactive”; that for `COc1cc(OC)cc(C(=O)Nc2ccc(-c3nc4ccccc4o3)c(O)c2)c1`, -1.79%; that for `CC(=O)OC(C)C[N+](C)(C)C` (stereo not given), 22.9% (active). The result for `COc1ccc(C(C)C)cc1-c1ccc2nncn2c1` reads -1.12%; that for `Cc1c(C(=O)O)nnn1-c1nonc1N`, 1.08%.

Consider `O=C(O)c1cc(S(=O)(=O)Nc2ccc3cn[nH]c3c2)ccc1Br`, for which the activation is -0.342%. With `COc1ccc(CNC(=O)C(c2ccc(O)cc2)N(Cc2ccco2)C(=O)c2snc(C(N)=O)c2N)cc1` (stereo not given), the activation was 0.29%.

Consider `CC(C)CN(C(=O)Cn1c(=O)cnc2ccccc21)C1CCS(=O)(=O)C1` (stereo not given), for which the activation was -2.94%.
